PubChem BioAssay AID2314 (National Center for Advancing Translational Sciences (NCATS), 2010)
Among all 300,000 compounds or so, about 37,000 (12%) were called active. Many of the other results were omitted from the sample, so actives are more common in it than they were. Values without a mark were called inactive. Rule as the data show it: active = max response mostly above about 13% (no sharp cut-off); inactive = mostly below about 14%.

Test: Cycloheximide Counterscreen for Small Molecule Inhibitors of Shiga Toxin; also: read at 38.3 µM for the half of the compounds with a filed dose; 0% is about no effect
Settings: cell reporter, cycloheximide protein synthesis inhibition counterscreen; stronger effect = higher value

With `CC1CCN(C(=O)CCNC(=O)c2ccccc2)CC1` the max response was 31.5% (active).
In the case of `COc1ccc(-c2ccc(OC(=O)NC3CCS(=O)(=O)C3)cc2)cc1` (configuration not stated), the max response is reported as 28.5% (active).
For `COc1ccc(/C=C2\SC(=O)N(CCC(=O)NC3CCS(=O)(=O)C3)C2=O)cc1` (configuration not stated), the max response was 27.8% (active).
With `COc1ccc(/C=C2\SC(=O)N(CCC(=O)NCCCn3ccnc3)C2=O)cc1` the max response was 18.8% (active).
For `Cc1ccc(/C=C2/SC(=S)N(CCC(=O)NCCCN3CCOCC3)C2=O)cc1`, the max response was 11.5% (active).
With `Cc1ccc(Oc2nc(-c3ccccn3)nc3ccccc23)cc1` the max response was 25% (active).
In the case of `CCc1ccc(NC(=O)c2ccc(Cn3cc([N+](=O)[O-])cn3)cc2)cc1`, the max response is reported as 26.2% (active).
In the case of `NC(=O)COc1ccc(C23CC4CC(CC(C4)C2)C3)cc1`, the max response is reported as 32.3% (active).
With `COc1ccc(NC(=O)C/C(C)=N/NC(=O)c2cnccn2)cc1Cl` the max response was 53.7% (active).
With `COC(=O)C(=Nc1ccccc1)/C(C(=O)C(=O)N(C)c1ccccc1)=C(\O)c1ccc(Cl)cc1` the max response was 23.6% (active).
For `CC(C)CC(=O)NC(=S)Nc1ccc(F)cc1F`, the max response was 23.2% (active).
For `N#CC1=C(N)Oc2c(sc3ccccc23)C1c1ccco1` (configuration not stated), the max response was 28.9% (active).
With `COc1ccc(-c2csc(NC(=O)COC(=O)c3ccc(Br)o3)n2)cc1` the max response was 33.7% (active).
With `COc1ccc(-c2csc(NC(=O)COC(=O)Cc3ccc(Cl)cc3Cl)n2)cc1` the max response was 45.1% (active).
In the case of `O=C(Oc1ccc2c(c1)CCC2)N1CCOCC1`, the max response is reported as 53.5% (active).
For `O=c1c(Cl)c(NC2CC2)cnn1-c1ccccc1`, the max response was 31.2% (active).
In the case of `COc1ccc(N2CCN(C(=O)/C(C#N)=C/c3ccccc3)CC2)cc1`, the max response is reported as 14.2% (active).
With `CCOC(=O)/C(C#N)=C/c1ccc(N2CCCCC2)cc1` the max response was 40.9% (active).
With `CCOC(=O)/C(C#N)=C/c1ccc(N2CCN(Cc3ccccc3)CC2)cc1` the max response was 10.2% (active).
In the case of `O=S(=O)(Nc1ccc2nc(-c3ccco3)[nH]c2c1)c1ccccc1`, the max response is reported as 33.7% (active).
With `Cc1cc(Cl)ccc1OCc1nc(-c2ccncc2)no1` the max response was 35.5% (active).

In order of falling max response:
1. C/C(=C/c1ccccc1)C(=O)N1CCN(c2ccccc2)CC1  20%
2. COc1ccc(-c2nc(CCNC(=O)c3ccc(Br)o3)cs2)cc1  13.1%
3. Cc1cccn2c(=O)c(/C=C(\C#N)C(N)=O)c(N3CCCCCC3)nc12  12.8%
4. CC(=O)c1ccc(OC(=O)N2CCOCC2)cc1  11.8%
5. COC(=O)c1cn(C(=O)c2ccc(Cl)cc2)c2ccccc12  10.5%
6. CCC(=O)Nc1nnc(S(=O)(=O)N(CC(C)C)c2ccccc2)s1  10.1%
7. CC(=O)c1ccc(NC(=S)NC(=O)CC(C)C)cc1  9.98%
8. COc1ccc(NC(=O)CN2C(=O)CSc3ccc(S(=O)(=O)N4CCC(C)CC4)cc32)cc1  9.42%
9. Cc1c(Cl)cccc1NC(=O)[C@@]1(CC(=O)O)CC(/C=C/c2ccccc2)=NO1  9.29%
10. COc1ccc(-c2n[nH]c3c2CN(C(=O)c2ccc(F)cc2)CC3)cc1  9.17%
11. COc1ccc(OC)c(-c2csc(NC(=O)C3=NNC(=O)CC3)n2)c1  9%
12. Cc1ccc(-c2nc(-c3cccnc3)sc2CC(=O)Nc2ccc(C)c(Cl)c2)cc1  8.82%
13. COc1ccc(-c2noc(COc3ccc(Cl)c(C)c3)n2)cc1  8.61%
14. CC1CCN(C(=O)/C(=C\c2ccccc2F)NC(=O)c2ccccc2)CC1  8.12%
15. COc1ccccc1/C=C1\SC(=O)N(CCC(=O)N(C)C2CCS(=O)(=O)C2)C1=O (configuration not stated)  7.79%
16. O=C(COc1cccc2ccccc12)Nc1cc(S(=O)(=O)N2CCOCC2)ccc1N1CCOCC1  7.56%
17. COc1ccc(N2CCN(C(=O)CCSCc3ccccc3F)CC2)cc1  7.14%
18. NNC(=O)COc1ccc(C2SCCS2)cc1  5.31%
19. O=S(=O)(Nc1ccc2cn[nH]c2c1)c1ccccc1  5.04%
20. COc1ccc(CCNS(=O)(=O)c2cccc([N+](=O)[O-])c2)cc1  4.94%
21. NS(=O)(=O)c1ccc(CCNC(=O)CNC(=O)Cc2ccccc2)cc1  4.6%
22. COc1cccc(NC(=O)Cn2c3ccc(F)cc3c3nc4n(c(=O)c32)CCS4)c1  4.56%
23. COc1cnc(-c2ccccn2)nc1Oc1ccc(C(C)(C)C)cc1  4.47%
24. O=C(CCN1C(=O)c2ccccc2C1=O)NCCCn1ccnc1  4.07%
25. CCSc1nc(O)c(C(c2cccc(OC)c2)c2c(O)nc(SCC)[nH]c2=O)c(=O)[nH]1  4%
26. CCN(CCNC(=O)C1=C(C)C(=O)OC12CCC(C)CC2)c1ccccc1 (configuration not stated)  3.3%
27. O=Cc1c(N2CCN(c3cccc(Cl)c3)CC2)nc2ccccn2c1=O  3.1%
28. Cc1cc(Cl)ccc1OCCCC(=O)NCc1ccncc1  2.81%
29. CC(C)(C)NC(=O)NC(=O)COC(=O)Cc1ccc(Cl)cc1Cl  2.66%
30. CN1CCN(CCCCOc2cccc3ccccc23)CC1  2.51%
31. COc1cccc(NC(=O)c2ccc(Cn3cc([N+](=O)[O-])cn3)o2)c1  1.95%
32. CCOc1ccc(N(CC(=O)NCCOc2ccccc2OC)S(=O)(=O)c2ccccc2)cc1  1.62%
33. N#CC1=C(N)Oc2c(c(=O)oc3ccccc23)C1c1ccccc1OC(=O)c1cccs1 (configuration not stated)  1.47%
34. Cc1ccc2c(cnn2C(=O)CCC(=O)NC2CCCC2)c1  1.35%
35. Cn1cccc1Cc1nnc(SCC(=O)NCc2ccc3c(c2)OCO3)n1CCc1ccccc1  1.14%
36. COC(=O)/C(NC(C)=O)=C(\C)c1ccc(Cl)cc1  1.02%
37. CCOC(=O)/C(C#N)=C\c1c(C)cc(C)c(COC(C)=O)c1C  0.938%
38. Cn1c2ccc(F)cc2c2nnc(NN)nc21  0.49%
39. NC(=O)COc1ccccc1C(=O)NC12CC3CC(CC(C3)C1)C2  0.476%
40. N#Cc1ccc(C(=O)Nc2nc(-c3cccs3)c(C(=O)C(F)(F)F)s2)cc1  0.458%
41. Cc1ccc(/C=C2\SC(=S)N(CCC(=O)Nc3ccc(O)cc3)C2=O)cc1  0.318%
42. Cc1c(Cl)c([N+](=O)[O-])nn1CCCC(=O)NC(C)c1ccccc1 (configuration not stated)  0.248%
43. O=C(CCN1C(=O)c2ccccc2C1=O)NCCN1CCOCC1  -0.442%
44. O=C(CN1C(=O)S/C(=C\c2ccccc2F)C1=O)NCCCn1ccnc1  -0.628%
45. COc1cccc(OC)c1C(=O)Nc1c(C(=O)N2CCN(c3ccccn3)CC2)oc2ccccc12  -0.82%
46. O=C(Cc1ccc(Cl)cc1)NC1CCS(=O)(=O)C1 (configuration not stated)  -0.92%
47. Cc1cccc(NC(=O)c2cc(S(=O)(=O)N3CCC4(CC3)OCCO4)ccc2F)c1  -1.02%
48. CCCCC(=O)N/N=C(\C)CC(=O)Nc1cc(Cl)ccc1OC  -1.06%
49. OC(CNC1CCCC1)COc1ccc(F)cc1 (configuration not stated)  -1.08%
50. CC1CC2=C(CC1/C=N/NC(N)=S)C(C)(C)CCC2 (configuration not stated)  -1.08%
51. CCn1cc(/C=C(\NC(=O)c2ccc(C)cc2)C(=O)NCCN2CCOCC2)c2ccccc21  -1.13%
52. Cc1cc(C)c2c3c(sc2n1)C(c1ccccc1)C(C#N)=C(N)O3 (configuration not stated)  -1.32%
53. COc1ccc(NC(=O)CCN2C(=O)/C(=C/c3ccc4c(c3)OCO4)SC2=S)cc1  -1.34%
54. CC1CCN(C(=O)/C(=C\c2ccccc2)NC(=O)c2ccccc2)CC1  -1.41%
55. O=C(Oc1ccc(F)cc1)N1CCOCC1  -1.5%
56. O=C(COc1ccc(Cl)cc1Cl)NCCCNC(=O)c1cnccn1  -1.68%
57. NC(=O)CC(NC(=O)Cc1cccc2ccccc12)c1ccc(NCc2cc(F)ccc2F)c([N+](=O)[O-])c1 (configuration not stated)  -1.72%
58. CCOC(=O)NC(=O)/C(C#N)=C\c1ccccc1  -1.84%
59. C=CCOC(=O)C(=C)C  -1.88%
60. c1ccc(-n2nnnc2NC2CCCCCC2)cc1  -1.89%
61. Cc1ccc(S(=O)(=O)Nc2ccc3ncccc3c2)cc1  -2.27%
62. CC(C)OC(=O)C(C#N)c1nc2ccccc2nc1N1CCN(Cc2ccccc2)CC1 (configuration not stated)  -2.37%
63. [O-][n+]1onc2c1CCc1[nH]c(-c3ccccc3)nc1-2  -2.38%
64. CC(C)(C)Nc1nc(-c2ccccn2)nc2ccccc12  -2.46%
65. CCn1cc(CN2CCN(CC(C)(C)C)C(CCO)C2)c2ccccc21 (configuration not stated)  -2.82%
66. Cn1cc(CCC(=O)NC2CC2)c2ccccc21  -2.88%
67. O=C(c1ccc(Cn2cc([N+](=O)[O-])cn2)o1)N1CCCC1  -2.92%
68. CC1CCCN(S(=O)(=O)c2ccc(-c3ccc(=O)[nH]n3)o2)C1 (configuration not stated)  -2.93%
69. CCOc1cc(-c2noc(CCCC(=O)NC3CCCCC3)n2)ccc1OC  -3.29%
70. COc1ccc(NC(=S)NC2CCS(=O)(=O)C2)cc1 (configuration not stated)  -3.34%
71. CC(C)CC(=O)NC(=S)Nc1cc(C(=O)O)ccc1Cl  -4.75%
72. CC(C)C(=O)NCC(c1cccs1)S(=O)(=O)c1ccc(F)cc1 (configuration not stated)  -4.81%
73. COc1cccc(CC(=O)Nc2nc(-c3ccc(OC)c(OC)c3)cs2)c1  -5.12%
74. Cc1ccc(Cl)cc1NC(=O)C1CCCN(c2cnccn2)C1 (configuration not stated)  -5.58%
75. CCc1ccccc1NC(=S)Nc1cc(OC)c(NC(=O)C(C)C)cc1OC  -6.46%
76. Cc1cccc(-n2ncc(Cl)c(Cl)c2=O)c1  -10%
